Pf Dd2 growth = Plasmodium falciparum Dd2 growth inhibition. AID 1347417. Potency, µM (doses to about 28.9 µM), hits mostly inhibitors. 4.3% of 120,000 active. P. falciparum Dd2 growth, SYBR Green, 72 h; active = well fitted inhibition curve with a large enough effect; also: nearly all actives have a fitted effect of over 65% in size
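Readout: SYBR Green fluorescence, 485 nm excitation, 535 nm emission, after ~16 h lysis at 37C. Before that, Dd2-infected red cells (2.5% hematocrit) grew 72 h with compound, 29 uM top final concentration.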
A number is an active result; . = inactive; [ ] = remark or other dose. The entries come from a sample that favours hits as a whole.

SMILES | Pf Dd2 growth
CC(C)(C)c1cc(C[C@@H]2CC[C@H](O)[C@@H](CN(CC3CC3)CC3CC3)O2)no1 | 4.5µM
COC1C(=O)N(CC2CC2)C12CCN(C(=O)c1ccc(C)nc1)CC2 (stereo not drawn) | .
O=C(N[C@@H]1CN(C(=O)Nc2ccc(OC(F)(F)F)cc2)CCC[C@H]1O)c1ccc(OCCN2CCOCC2)cc1 | .
Cn1cc(CN2CCC(C3CCN(S(C)(=O)=O)CC3)C2)c2ccccc21 (stereo not drawn) | 3.5µM
OC[C@H]1C[C@@H](NCc2cccnc2)[C@H](O)[C@@H]1O | .
O=[S+]([O-])(Nc1cccnc1)c1ccc2c(c1)OCCN(Cc1ccsc1)C2 | .
O=C(c1cccc(O)c1)N1CCC(CO)(CN2CCCC2)CC1 | .
Cc1cc(C)c(Cn2c3ccccc3c3cnn(CC(=O)N4CCCCCC4)c(=O)c32)c(C)c1 | 7.1µM
O=C(c1ccc(F)cc1F)N1C[C@@H](CO)[C@H](c2nc(C3CC3)no2)C1 | .
COC(=O)C1=C(C)N(Cc2cccc(Cl)c2)C(=O)CC1c1ccccc1Cl (stereo not drawn) | .
Cc1cccn2c(=O)c(/C=C(\C#N)c3nc4ccccc4s3)c(Oc3ccc(F)cc3)nc12 | 3.16µM
O=C1NC2(CCN(C(=O)c3ccccc3)CC2)COc2ccccc21 | .
O=C(C(c1cccnc1)N1CCOCC1)N(C/C=C/c1ccccc1)CCO (stereo not drawn) | .
Fc1ccccc1-c1cnc2n[nH]c(-c3ccc4c(c3)OCO4)c2n1 | .
Cc1ccc(NC(=O)C(C)Sc2nc(=O)cc(N)n2-c2ccccc2)cc1 (stereo not drawn) | .
C=CCNC(=O)CC1COc2ccc(C(=O)NCCOC)cc2N1C (stereo not drawn) | .
CNC(=O)c1cnn2c1CN([S+](=O)([O-])c1c(C)noc1C)CC2 | .
CSc1cccc(NC(=O)C2CCN(c3nc4ccccc4[nH]3)CC2)c1 | .
Cc1ccc(CN2C(=O)NC3(CCN(C(=O)c4ccc(C(C)(C)C)cc4)C3)C2=O)cc1 (stereo not drawn) | .
CN1CCN(Cc2nnc(C3CCN(Cc4cccnc4N)CC3)n2C)CC1 | .
Cc1cnc(C2CC2)n1C1CCCN(C(=O)CC(C)C)C1 (stereo not drawn) | .
COc1ccc(Cc2ncc3c(n2)CN(C(=O)C(CO)NC(C)=O)C3)cc1 (stereo not drawn) | .
O=C(NC1CCOCC1)c1cccc(S(=O)(=O)N2CCC[C@H]2CO)c1 | .
CC(C)c1nc2c(NC(=O)COc3ccccc3)cccn2n1 | .
CCC(O)c1cc2n(n1)CCN(CC(=O)Nc1cnn(C)c1)C2 (stereo not drawn) | .
SMILES | Pf Dd2 growth
Cc1ccccc1CSc1nc2c(sc3ccccc32)c(=O)n1CCCC(=O)NCCCOC(C)C | 11µM
Fc1ccccc1N1CCN(Cc2nnc(-c3ccc4c(c3)OCO4)o2)CC1 | .[0.594 µM]
CC(=O)NC1(C)CCN(Cc2ccccc2-c2cccc(C(C)=O)c2)C1 (stereo not drawn) | .
CN(c1ccccc1)c1ccc2nnc(-c3cc(C(=O)NCCc4ccccc4)ccn3)n2n1 | 8.9µM
O=C(NCCc1nc(Cc2ccccc2)no1)c1ccc2nccn2c1 | .
C=CCNC(=O)N[C@H]1[C@H](O)[C@@H](N2CCC(Cc3ccccc3)CC2)[C@@H]2OC[C@H]1O2 | .
O=C(Cn1c2ncccc2c(=O)n1-c1ccccc1)NCc1ccccc1 | .
COc1ccc(CN2C=C(C(=O)OCc3cc(=O)n4ccccc4n3)C(C)=NS2(=O)=O)cc1 | .
COc1ccc(NC(=O)c2cc3c(N(C)Cc4ccccc4)nc(C)cn3n2)cc1OC | .
CCOC(=O)c1ccc(N2C(=O)c3[nH]nc(-c4ccc(C)cc4)c3C2c2cccc(F)c2)cc1 (stereo not drawn) | 5µM
COc1cccc(C(=O)N[C@@H]2CN(c3ccccn3)C[C@H]2CN(C)C)c1 | .
FC(F)(F)c1ccc(N2C3CCC2CN(Cc2cccc(-c4cccnc4)c2)C3)cc1 | 11.2µM
O=C(c1ccccc1)N1Cc2ccccc2CC2(CCCCN2CC2CCNC2)C1 (stereo not drawn) | .
O=C(Nc1cccc(-c2ccco2)c1)C1CCN(Cc2ccc(CO)o2)CC1 | .
COc1ccc(NC(=O)Cn2c(=O)n(-c3ccccc3)c(=O)c3c2cc(C)n3C)cc1OC | .
CC(=O)N1CCC(Oc2ccccc2-c2nc(-c3ccccc3)no2)C1 (stereo not drawn) | .
Cc1ncsc1C(=O)N1CCC2(CCCN(CC3CCCCC3)C2=O)C1 (stereo not drawn) | .
Cc1noc(C2CCCCN2C(=O)c2ccc(-c3ccccc3Cl)o2)n1 (stereo not drawn) | .
COc1ccccc1N1CCN(C(=O)c2cc(NC(=O)C(C)C)cc3nc(C)ccc23)CC1 | .
CCn1cc2nc(SCc3cccc(C)c3)n(CCc3ccccc3)c(=O)c2n1 | .
Cc1cc(C(=O)NCC(=O)N2CCCCCCNC(=O)CC2c2ccccc2)n(C)n1 (stereo not drawn) | .
COCCn1ncc(N2CCC(NC(=O)C3CCOC3)CC2)cc1=O (stereo not drawn) | .
O=C(C1CCCC1)N1CCc2nc(-c3ccccc3)nc(-c3ccc(Cl)cc3)c2C1 | 3.98µM
Cc1ccc(-n2cc(-c3ccccc3)c3c(N4CCC(C)CC4)ncnc32)cc1Cl | .
COc1ccc(-c2nc(C)nc3c2CCN(Cc2ccc(F)cc2)CC3)cc1 | .
COCCCNc1ncnc2sc3c(c12)CCN(Cc1cccnc1)C3 | 5.01µM
